Screens (PubChem BioAssay)
Only some compounds are listed: those with a hit (about 3% of all), similar ones and a draw of the others.
EWS-Fli inh: EWS/Fli-driven NR0B1 reporter inhibitors, primary screen, A673 cells, NR0B1 luciferase, luminescence, MLPCN library. inhibition, % at 12.6 µM. viability-normalised. 350,000 tested, 0.67% active;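 active means mean inhibition of at least 50% after viability correction, with every replicate also passing that limit; inconclusive means mean reaches 50% but only one of two replicates passes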;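 further: firefly luciferase signal divided by Alamar Blue viability fluorescence both relative to DMSO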
PAX8 reporter: inhibitors of PAX8-driven TPO luciferase reporter, primary screen, RMG-I cells, single concentration | SteadyGlo, 24 h | inhibition, % at 12.6 µM | 360,000 tested, 1.2% active;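 active means mean replicate inhibition at least 60% with every replicate also reaching 60%; inconclusive means only one of the two criteria is met; inactive means mean below 60% and not all replicates reaching 60%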;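 further: luciferase light reporting Pax8 driven TPO promoter activity; plate controls were median of neutral control wells for no effect and mitoxantrone controls for full effect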
Peg3 prom inh: Peg3 promoter-driven luciferase inhibitors, primary screen, cell-based, HeLa, luciferase luminescence | 360,000 tested, 1.7% active | AID 588405, 2011 | inhibition, % at 20 µM | HeLa PEG-Prom luciferase reporter, overnight;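 active means inhibition of at least 50% at 20 µM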
ABHD5 PLIN5 PPI: ABHD5-PLIN5 interaction inhibitors, primary screen, cell lysate, split luciferase complementation, luminescence. Perilipin-5 (Homo sapiens) + 1-acylglycerol-3-phosphate O-acyltransferase ABHD5 (Homo …. Split G. princeps luciferase complementation, 4 h. inhibition, % at 4 µM. 360,000 tested, 0.78% active. AID 602281, 2012;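 active means inhibition above the mean inhibition across every tested compound plus 3 SD, cut at about 22% in these data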;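 further: 0% = DMSO only wells and the 100% control is not disclosed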
Target sequence (Q00G26 whole entry, looked up): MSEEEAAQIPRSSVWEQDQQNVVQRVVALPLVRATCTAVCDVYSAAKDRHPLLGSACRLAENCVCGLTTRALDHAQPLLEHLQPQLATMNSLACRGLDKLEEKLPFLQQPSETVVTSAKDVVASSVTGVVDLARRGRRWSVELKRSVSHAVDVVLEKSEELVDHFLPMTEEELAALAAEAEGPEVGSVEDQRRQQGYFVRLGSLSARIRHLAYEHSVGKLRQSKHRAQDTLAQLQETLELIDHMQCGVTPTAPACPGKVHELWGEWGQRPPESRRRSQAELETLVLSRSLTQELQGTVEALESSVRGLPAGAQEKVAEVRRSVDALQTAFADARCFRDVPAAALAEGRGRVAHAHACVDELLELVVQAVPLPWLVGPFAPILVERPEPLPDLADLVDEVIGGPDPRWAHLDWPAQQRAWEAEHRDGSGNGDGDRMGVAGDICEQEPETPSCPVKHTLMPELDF
Target sequence (Q8WTS1 whole entry, looked up): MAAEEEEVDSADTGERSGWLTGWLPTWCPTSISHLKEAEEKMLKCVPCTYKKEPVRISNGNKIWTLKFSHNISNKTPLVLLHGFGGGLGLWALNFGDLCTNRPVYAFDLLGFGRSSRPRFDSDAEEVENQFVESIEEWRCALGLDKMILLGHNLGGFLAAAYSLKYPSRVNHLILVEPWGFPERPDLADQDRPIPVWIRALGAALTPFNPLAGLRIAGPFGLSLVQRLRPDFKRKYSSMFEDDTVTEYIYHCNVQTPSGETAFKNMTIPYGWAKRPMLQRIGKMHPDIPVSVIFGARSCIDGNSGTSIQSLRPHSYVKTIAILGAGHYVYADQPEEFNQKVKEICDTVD
TRPM1 prom inh: inhibitors of MITF-dependent TRPM1 promoter reporter, primary screen, cell-based, SK-MEL-5, single point, luciferase. SK-MEL-5 TRPM1 promoter luciferase, 24 h. inhibition, % at 12.5 µM. 330,000 tested, 0.83% active. AID 488899, 2010;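 active means mean inhibition across replicates of 60% or more, whatever share of single replicates reaches that level; inconclusive means some that reach 60%, reason not given; inactive means mean inhibition across replicates below 60%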
Shn3 inh set2: reduction of Shn3 3'UTR firefly luciferase signal, primary screen, Schnurri-3 inhibitor project, cell-based, Clone20 osteoblasts, set 2; Clone20 osteoblast Shn3 3'UTR firefly luciferase, 24 h; inhibition, % at 12.5 µM; 360,000 tested, 0.52% active;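 active means mean inhibition of at least 75% with every replicate also reaching 75%; inconclusive means mean inhibition at least 75% but some replicate below; inactive means mean inhibition below 75%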;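 further: 0% = median of neutral control wells and 100% = pilot-screen positive control compound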
* marks the source's active call; other numbers are inactive results; ! = a repeat was not active.

`O=C(C[C@@H]1CC[C@@H]2[C@H](COC[C@@H](O)CN2C(=O)Nc2ccc(Cl)cc2)O1)NCCc1ccncc1` gave EWS-Fli inh -48.4 and PAX8 reporter -30.8.
For O=C(CCCN1C(=O)/C(=C/c2ccccc2Cl)SC1=S)Nc1ccccn1 the results were PAX8 reporter 37.4, Peg3 prom inh 15.6, ABHD5 PLIN5 PPI 3.0, TRPM1 prom inh 13.1 and Shn3 inh set2 24.2.
For C[C@H](CO)N1C[C@H](C)[C@@H](CN(C)Cc2ccc(-c3ccccc3)cc2)Oc2ccc(NC(=O)Cc3ccccc3)cc2CC1=O the results were EWS-Fli inh 20.9 and PAX8 reporter 93.6*.
`C[C@@H]1CN([C@@H](C)CO)C(=O)Cc2cc(NC(=O)CCC(F)(F)F)ccc2O[C@H]1CN(C)Cc1ccc(-c2ccccc2)cc1` gave EWS-Fli inh 33.2 and PAX8 reporter 100.2*.
For Cc1noc(C)c1NC(=O)N(C)C[C@@H]1Oc2ccc(N(C)C)cc2C(=O)N([C@H](C)CO)C[C@@H]1C the results were EWS-Fli inh 2.8 and PAX8 reporter -2.2.
Screening Cc1ccc(NC(=O)c2cc(-c3cc(Cl)ccc3C)n[nH]2)cc1NS(C)(=O)=O returned EWS-Fli inh 19.4, PAX8 reporter 40.1, Peg3 prom inh 23.2, ABHD5 PLIN5 PPI -3.1 and Shn3 inh set2 2.3.
Screening C[C@H](CO)N1C[C@H](C)[C@H](CN(C)C(=O)Nc2ccc3c(c2)OCO3)Oc2c(NS(C)(=O)=O)cccc2C1=O returned EWS-Fli inh 1.4.
Screening COc1cc(NC(=O)COc2ccc(-n3cnnn3)cc2)c(OC)cc1Cl returned Peg3 prom inh 59.0*, ABHD5 PLIN5 PPI 0.7, TRPM1 prom inh 10.8 and Shn3 inh set2 7.3.
`C[C@@H]1CN([C@H](C)CO)C(=O)c2cc(NS(=O)(=O)c3cn(C)cn3)ccc2O[C@@H]1CN(C)S(=O)(=O)c1cn(C)cn1` gave EWS-Fli inh -1.5 and PAX8 reporter -1.6.
For O=S(=O)(c1ccc2c(c1)C(=NO)c1cc(S(=O)(=O)N3CCCCC3)ccc1-2)N1CCCCC1 the results were PAX8 reporter 108.6*, Peg3 prom inh 86.1*, ABHD5 PLIN5 PPI -1.6, TRPM1 prom inh 87.6* and Shn3 inh set2 97.7*.
Screening O=C(O)CC(NC(=O)C1c2ccccc2Oc2ccccc21)c1ccc(OC2CCCC2)cc1 (stereo not drawn) returned EWS-Fli inh 1.7, PAX8 reporter 121.2*, Peg3 prom inh 6.6, ABHD5 PLIN5 PPI -7.6, TRPM1 prom inh 8.9 and Shn3 inh set2 24.9.
`C[C@H]1CN([C@@H](C)CO)C(=O)c2c(c3ccccc3n2C)-c2ccccc2CO[C@@H]1CN(C)Cc1ccc(-c2ccccc2)cc1` gave EWS-Fli inh 3.1 and PAX8 reporter 82.4*.
`O=C(NC1CCCC1)[C@H]1[C@H](CO)[C@H]2Cn3c(ccc(-c4cccnc4)c3=O)[C@H]2N1CC1CC1` gave EWS-Fli inh -8.1 and PAX8 reporter -1.4.
c1csc(CCNc2ncnc3sc4c(c23)CCC4)c1 was read as EWS-Fli inh 16.9, PAX8 reporter 39.2, Peg3 prom inh -8.1, ABHD5 PLIN5 PPI -9.2, TRPM1 prom inh 9.7 and Shn3 inh set2 88.1*.
Screening O=C(O)Cc1sc(Nc2ccc(Cl)cc2)nc1-c1cccs1 returned EWS-Fli inh -25.3, PAX8 reporter -4.3 and TRPM1 prom inh 80.6*.
`COc1cc(CCCN2CCNC[C@@H]2c2ccccc2)cc(OC)c1OC` gave EWS-Fli inh -3.1, PAX8 reporter -14.1, Peg3 prom inh -17.4, ABHD5 PLIN5 PPI 4.9, TRPM1 prom inh -3.5 and Shn3 inh set2 6.8.
`COC(=O)CS(=O)(=O)c1nnc([C@H](Cc2ccccc2)NC(=O)OC(C)(C)C)o1` gave Peg3 prom inh 104.2*, ABHD5 PLIN5 PPI 56.5*, TRPM1 prom inh 79.1* and Shn3 inh set2 96.1*.
`CC(=NNC(=S)N1CCCCCC1)c1cccc2cccnc12` gave EWS-Fli inh -0.8, PAX8 reporter 12.6, Peg3 prom inh 0.2, ABHD5 PLIN5 PPI -15.6, TRPM1 prom inh 50.6 and Shn3 inh set2 inconclusive.
For COc1ccc(S(=O)(=O)N(C)C[C@@H]2OCCCC[C@H](C)Oc3ccc(NC(=O)Nc4ccc(C(F)(F)F)cc4)cc3C(=O)N([C@H](C)CO)C[C@H]2C)cc1 the results were EWS-Fli inh 18.1, PAX8 reporter 79.3*!, Peg3 prom inh 0.8, ABHD5 PLIN5 PPI 10.5 and Shn3 inh set2 6.2.
Cc1ccc(-c2ccc([C@@H]3[C@@H](CO)N4CCCCN(C(=O)c5ccc(F)cc5)C[C@H]34)cc2)cc1 was read as EWS-Fli inh 1.2 and PAX8 reporter 3.3.
Screening Cc1ccc2[nH]c(-c3ccccc3)cc(=O)c2c1 returned EWS-Fli inh 58.1*, PAX8 reporter -20.3, Peg3 prom inh -194.2, ABHD5 PLIN5 PPI 3.4, TRPM1 prom inh 13.3 and Shn3 inh set2 -20.1.
COCCNC(=O)C[C@@H]1CC[C@H](NS(=O)(=O)c2ccc(C)cc2)[C@H](CO)O1 was read as EWS-Fli inh 1.4 and PAX8 reporter -12.5.
For CCOC(=O)c1c(-c2ccc(-c3ccccc3)cc2)csc1NC(=O)CNCCN(C)C the results were EWS-Fli inh inconclusive, PAX8 reporter 4.4, Peg3 prom inh 103.2*, ABHD5 PLIN5 PPI 21.1, TRPM1 prom inh 39.1 and Shn3 inh set2 49.8.
CC1=C(C(=O)OC2CCCCCC2)C(c2ccc(C)o2)C2=C(CCCC2=O)N1 (stereo not drawn) was read as EWS-Fli inh 23.3, Peg3 prom inh 24.9, ABHD5 PLIN5 PPI 2.6, TRPM1 prom inh 8.1 and Shn3 inh set2 13.4.
Cc1[nH]c2ccccc2c1CN1CCN(c2ccccn2)CC1 was read as EWS-Fli inh 13.8, PAX8 reporter 42.1, Peg3 prom inh -10.6, ABHD5 PLIN5 PPI 2.4 and TRPM1 prom inh 1.7.
For COc1ccc(C(C(=O)NC2CCCCC2)N(C(=O)CCl)c2ccc(C)cc2)cc1 (stereo not drawn) the results were EWS-Fli inh 48.1, PAX8 reporter 111.3*, Peg3 prom inh 69.0*, ABHD5 PLIN5 PPI 0.6, TRPM1 prom inh 82.2* and Shn3 inh set2 3.5.
`C[C@@H]1CN([C@@H](C)CO)C(=O)c2cc(C#C[C@@H](C)O)cnc2O[C@@H]1CN(C)Cc1ccc(-c2ccccc2)cc1` gave EWS-Fli inh 16.5 and PAX8 reporter 26.2.
